The values below come from paper PMC7862700, “An all-to-all approach to the identification of sequence-specific readers for epigenetic DNA modifications on cytosine”.

Test in all cases: DAPPL (digital affinity profiling via proximity ligation, sequencing); 10 mM Tris-HCl pH 7.5, 50 mM NaCl, 1 mM DTT, 4% glycerol, room temperature, 30 min; GST-TFs on glutathione beads, 16-mer random dsDNA library, 0.1% formaldehyde crosslink after washing; high values mean tight binding
One experiment addresses T1, FEV (Homo sapiens, UniProt Q99581 1-238).
T1 sequence: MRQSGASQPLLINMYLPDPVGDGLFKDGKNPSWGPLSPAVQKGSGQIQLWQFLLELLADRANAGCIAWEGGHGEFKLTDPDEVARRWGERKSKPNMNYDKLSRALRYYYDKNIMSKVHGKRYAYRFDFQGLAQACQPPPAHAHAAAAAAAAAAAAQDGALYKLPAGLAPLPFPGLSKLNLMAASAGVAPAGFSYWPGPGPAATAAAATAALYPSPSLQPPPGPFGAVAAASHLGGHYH
The settings on record: protein: recombinant; tags: N-terminal GST; dsDNA, one strand shown. In outline: (§1)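 In yeast, human transcription factors were expressed with a GST fusion, then pulled down on glutathione beads and given DNA barcodes. Pooled with a tag-only sample, they were exposed to 200 nmole of a 16-mer random double-stranded DNA library (Tris/NaCl/DTT/glycerol buffer, room temperature, 30 min), washed, crosslinked with 0.1% formaldehyde, proximity-ligated using BsaI/T4 ligase for 1 h at 37 °C, PCR-amplified and read on an Illumina NextSeq500. Each hexamer's frequency of reads for a factor, divided by the matching frequency for the tag-only sample, gives the binding signal.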

Another experiment deals with ETV5 (Homo sapiens, UniProt P41161 1-510). The settings on record: protein: recombinant; tags: N-terminal GST; dsDNA, one strand shown. An outline of the steps:
as §1

A further experiment addresses HSF1 (Homo sapiens, UniProt Q00613 1-529). The settings on record: protein: recombinant; tags: N-terminal GST; chain copies: 3; dsDNA, one strand shown. An outline of the steps: as §1
A further experiment has as its target T2, SPIC (Homo sapiens, UniProt Q8N5J4 1-248).
T2 sequence: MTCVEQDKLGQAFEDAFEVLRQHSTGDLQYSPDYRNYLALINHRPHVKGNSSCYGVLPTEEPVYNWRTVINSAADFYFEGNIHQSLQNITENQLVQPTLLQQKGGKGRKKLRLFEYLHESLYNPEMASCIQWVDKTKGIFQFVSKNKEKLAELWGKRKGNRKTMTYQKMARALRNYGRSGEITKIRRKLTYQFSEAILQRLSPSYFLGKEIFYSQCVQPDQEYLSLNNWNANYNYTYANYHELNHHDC
The settings on record: protein: recombinant; tags: N-terminal GST; dsDNA, one strand shown. In outline: as §1

For another experiment, the target named is ELF4 (Homo sapiens, UniProt Q99607 1-663). The settings on record: protein: recombinant; tags: N-terminal GST; dsDNA, one strand shown. An outline of the steps:
as §1

For the next experiment, the target named is T3, ELK4 (Homo sapiens, UniProt P28324-2 1-405).
T3 sequence: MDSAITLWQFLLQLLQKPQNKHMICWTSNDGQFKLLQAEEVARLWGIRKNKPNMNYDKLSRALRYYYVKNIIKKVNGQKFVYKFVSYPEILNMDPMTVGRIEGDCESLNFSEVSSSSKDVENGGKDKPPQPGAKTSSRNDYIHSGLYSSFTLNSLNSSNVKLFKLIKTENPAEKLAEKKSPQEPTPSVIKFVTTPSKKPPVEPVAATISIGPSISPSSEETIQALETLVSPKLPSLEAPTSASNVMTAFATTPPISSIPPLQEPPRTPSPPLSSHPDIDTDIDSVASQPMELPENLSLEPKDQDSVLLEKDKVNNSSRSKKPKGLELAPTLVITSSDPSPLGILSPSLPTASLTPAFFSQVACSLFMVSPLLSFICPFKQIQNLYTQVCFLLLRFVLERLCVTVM
The settings on record: protein: recombinant; tags: N-terminal GST; dsDNA, one strand shown. An outline of the steps:
as §1

For a further experiment, the target named is T4, ETV2 (Homo sapiens, UniProt O00321 1-342).
T4 sequence: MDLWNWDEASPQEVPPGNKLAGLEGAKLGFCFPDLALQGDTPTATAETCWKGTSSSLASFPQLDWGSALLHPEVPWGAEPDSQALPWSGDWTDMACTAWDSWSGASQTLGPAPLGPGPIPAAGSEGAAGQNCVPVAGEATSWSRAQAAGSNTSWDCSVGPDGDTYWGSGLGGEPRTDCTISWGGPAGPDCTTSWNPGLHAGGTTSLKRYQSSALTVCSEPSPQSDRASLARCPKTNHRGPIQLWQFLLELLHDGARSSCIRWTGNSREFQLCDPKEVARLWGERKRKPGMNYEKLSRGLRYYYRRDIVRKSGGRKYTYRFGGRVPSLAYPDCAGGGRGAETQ
The settings on record: protein: recombinant; tags: N-terminal GST; dsDNA, one strand shown. An outline of the steps:
as §1

In a further experiment the target is T5, ELF3 (Homo sapiens, UniProt P78545 1-371).
T5 sequence: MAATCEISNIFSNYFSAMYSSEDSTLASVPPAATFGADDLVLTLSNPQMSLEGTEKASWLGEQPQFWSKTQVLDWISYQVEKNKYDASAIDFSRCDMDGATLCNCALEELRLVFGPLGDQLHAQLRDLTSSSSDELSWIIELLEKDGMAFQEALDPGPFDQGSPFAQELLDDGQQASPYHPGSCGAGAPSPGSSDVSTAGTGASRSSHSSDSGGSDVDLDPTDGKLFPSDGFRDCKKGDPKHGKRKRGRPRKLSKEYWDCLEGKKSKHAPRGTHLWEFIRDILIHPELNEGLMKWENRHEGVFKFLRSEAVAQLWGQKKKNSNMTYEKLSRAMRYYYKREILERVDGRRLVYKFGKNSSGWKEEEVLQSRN
The settings on record: protein: recombinant; tags: N-terminal GST; dsDNA, one strand shown. In outline:
as §1

Another experiment addresses CRX (Homo sapiens, UniProt O43186 1-299). The settings on record: protein: recombinant; tags: N-terminal GST; dsDNA, one strand shown. An outline of the steps:
as §1

For another experiment, the target named is ETV1 (Homo sapiens, UniProt P50549 1-477). The settings on record: protein: recombinant; tags: N-terminal GST; dsDNA, one strand shown. An outline of the steps:
as §1

A further experiment deals with T6, ERF (Homo sapiens, UniProt P50548 1-548).
T6 sequence: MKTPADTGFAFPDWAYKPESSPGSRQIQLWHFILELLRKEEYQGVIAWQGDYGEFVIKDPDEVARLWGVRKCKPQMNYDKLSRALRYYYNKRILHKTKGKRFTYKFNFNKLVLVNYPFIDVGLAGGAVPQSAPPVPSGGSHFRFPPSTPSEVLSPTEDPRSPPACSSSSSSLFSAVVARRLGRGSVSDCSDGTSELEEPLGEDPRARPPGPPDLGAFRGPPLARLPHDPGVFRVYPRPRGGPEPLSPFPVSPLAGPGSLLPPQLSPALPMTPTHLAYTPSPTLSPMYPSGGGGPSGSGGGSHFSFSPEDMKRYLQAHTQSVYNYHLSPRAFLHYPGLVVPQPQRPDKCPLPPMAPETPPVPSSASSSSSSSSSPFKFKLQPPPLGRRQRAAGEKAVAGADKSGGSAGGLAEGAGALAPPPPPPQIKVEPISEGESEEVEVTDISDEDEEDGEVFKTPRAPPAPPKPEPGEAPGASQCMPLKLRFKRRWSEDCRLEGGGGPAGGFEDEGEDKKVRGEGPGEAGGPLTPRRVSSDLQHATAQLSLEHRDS
The settings on record: protein: recombinant; tags: N-terminal GST; dsDNA, one strand shown. In outline:
as §1

The target in a further experiment is T7, ETV3L (Homo sapiens, UniProt Q6ZN32 1-361).
T7 sequence: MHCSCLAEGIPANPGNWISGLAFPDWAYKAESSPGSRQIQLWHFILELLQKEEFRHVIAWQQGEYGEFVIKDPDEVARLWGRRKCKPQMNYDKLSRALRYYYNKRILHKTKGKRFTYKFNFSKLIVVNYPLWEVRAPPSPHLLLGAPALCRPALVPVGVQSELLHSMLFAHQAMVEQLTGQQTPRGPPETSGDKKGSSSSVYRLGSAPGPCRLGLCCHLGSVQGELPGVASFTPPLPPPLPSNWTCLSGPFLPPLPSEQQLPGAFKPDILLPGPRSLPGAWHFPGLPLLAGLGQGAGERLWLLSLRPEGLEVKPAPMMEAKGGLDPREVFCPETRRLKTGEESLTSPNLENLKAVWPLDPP
The settings on record: protein: recombinant; tags: N-terminal GST; dsDNA, one strand shown. An outline of the steps: as §1

Another experiment addresses T8, ETS2 (Homo sapiens, UniProt P15036 1-469).
T8 sequence: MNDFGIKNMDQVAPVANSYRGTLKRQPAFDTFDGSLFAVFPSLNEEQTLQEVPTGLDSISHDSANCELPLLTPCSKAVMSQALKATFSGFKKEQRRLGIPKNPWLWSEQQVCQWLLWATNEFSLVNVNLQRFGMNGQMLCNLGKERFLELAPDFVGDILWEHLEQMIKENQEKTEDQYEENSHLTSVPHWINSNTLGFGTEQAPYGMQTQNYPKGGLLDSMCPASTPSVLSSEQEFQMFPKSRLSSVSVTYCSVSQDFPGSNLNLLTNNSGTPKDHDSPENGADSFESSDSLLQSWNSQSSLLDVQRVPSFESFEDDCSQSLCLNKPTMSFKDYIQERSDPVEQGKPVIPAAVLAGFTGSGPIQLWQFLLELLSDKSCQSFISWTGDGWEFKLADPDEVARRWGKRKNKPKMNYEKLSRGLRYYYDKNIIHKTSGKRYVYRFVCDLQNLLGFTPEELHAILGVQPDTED
The settings on record: protein: recombinant; tags: N-terminal GST; dsDNA, one strand shown. An outline of the steps:
as §1

The next experiment deals with T9, SPDEF (Homo sapiens, UniProt O95238 1-335).
T9 sequence: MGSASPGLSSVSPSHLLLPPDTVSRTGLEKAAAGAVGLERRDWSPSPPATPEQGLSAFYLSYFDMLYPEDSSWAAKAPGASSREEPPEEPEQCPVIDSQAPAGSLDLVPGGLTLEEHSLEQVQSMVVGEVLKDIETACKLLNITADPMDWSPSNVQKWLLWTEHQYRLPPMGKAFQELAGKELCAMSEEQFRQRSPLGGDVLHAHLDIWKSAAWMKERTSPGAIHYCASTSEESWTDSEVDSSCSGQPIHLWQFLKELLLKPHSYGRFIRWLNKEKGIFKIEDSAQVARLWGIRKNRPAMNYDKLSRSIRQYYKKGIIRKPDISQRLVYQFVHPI
The settings on record: protein: recombinant; tags: N-terminal GST; dsDNA, one strand shown. An outline of the steps: as §1

Another experiment deals with T10, ETV7 (Homo sapiens, UniProt Q9Y603 1-341).
T10 sequence: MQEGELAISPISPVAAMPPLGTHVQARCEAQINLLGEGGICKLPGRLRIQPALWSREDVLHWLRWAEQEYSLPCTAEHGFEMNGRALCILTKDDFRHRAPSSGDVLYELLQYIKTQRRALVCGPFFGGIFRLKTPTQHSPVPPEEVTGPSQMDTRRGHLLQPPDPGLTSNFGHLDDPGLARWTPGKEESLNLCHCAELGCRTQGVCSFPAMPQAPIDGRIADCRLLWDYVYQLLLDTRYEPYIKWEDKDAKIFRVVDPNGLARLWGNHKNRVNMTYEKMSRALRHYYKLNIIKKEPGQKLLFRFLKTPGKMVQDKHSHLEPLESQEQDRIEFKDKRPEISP
The settings on record: protein: recombinant; tags: N-terminal GST; dsDNA, one strand shown. An outline of the steps:
as §1

Another experiment concerns the target T11, ELF5 (Homo sapiens, UniProt Q9UKW6-2 1-255).
T11 sequence: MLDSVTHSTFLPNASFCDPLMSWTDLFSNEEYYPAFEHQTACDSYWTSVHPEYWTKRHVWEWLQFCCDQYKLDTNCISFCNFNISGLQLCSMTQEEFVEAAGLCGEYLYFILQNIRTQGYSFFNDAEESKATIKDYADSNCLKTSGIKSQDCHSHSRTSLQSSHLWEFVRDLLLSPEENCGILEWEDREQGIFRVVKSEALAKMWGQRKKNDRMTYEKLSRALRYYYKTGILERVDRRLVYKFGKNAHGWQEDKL
The settings on record: protein: recombinant; tags: N-terminal GST; dsDNA, one strand shown. An outline of the steps:
as §1

The target in the next experiment is T12, ETV3 (Homo sapiens, UniProt P41162-2 1-143).
T12 sequence: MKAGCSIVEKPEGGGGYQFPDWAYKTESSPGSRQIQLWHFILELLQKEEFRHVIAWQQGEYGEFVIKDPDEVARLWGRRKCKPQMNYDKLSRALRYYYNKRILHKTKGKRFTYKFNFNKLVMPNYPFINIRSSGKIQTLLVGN
The settings on record: protein: recombinant; tags: N-terminal GST; dsDNA, one strand shown. An outline of the steps: as §1

A further experiment concerns the target ETV6 (Homo sapiens, UniProt P41212 1-452). The settings on record: protein: recombinant; tags: N-terminal GST; dsDNA, one strand shown. In outline:
as §1

Chain of HSF1 (Q00613 whole entry): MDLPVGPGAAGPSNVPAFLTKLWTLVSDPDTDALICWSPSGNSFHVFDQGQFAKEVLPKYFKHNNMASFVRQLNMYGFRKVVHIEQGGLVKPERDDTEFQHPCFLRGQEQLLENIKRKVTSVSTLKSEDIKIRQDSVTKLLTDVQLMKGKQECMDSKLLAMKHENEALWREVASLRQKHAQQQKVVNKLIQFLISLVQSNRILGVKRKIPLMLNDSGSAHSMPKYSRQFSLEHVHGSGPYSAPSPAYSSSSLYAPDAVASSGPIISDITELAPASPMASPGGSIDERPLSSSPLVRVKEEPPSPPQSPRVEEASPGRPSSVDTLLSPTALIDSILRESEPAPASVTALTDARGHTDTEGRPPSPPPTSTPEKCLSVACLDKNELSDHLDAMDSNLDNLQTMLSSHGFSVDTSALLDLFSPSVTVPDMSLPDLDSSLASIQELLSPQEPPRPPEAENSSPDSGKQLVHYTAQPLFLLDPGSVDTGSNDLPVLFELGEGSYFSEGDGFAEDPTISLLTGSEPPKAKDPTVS
Chain of ETV6 (P41212 whole entry): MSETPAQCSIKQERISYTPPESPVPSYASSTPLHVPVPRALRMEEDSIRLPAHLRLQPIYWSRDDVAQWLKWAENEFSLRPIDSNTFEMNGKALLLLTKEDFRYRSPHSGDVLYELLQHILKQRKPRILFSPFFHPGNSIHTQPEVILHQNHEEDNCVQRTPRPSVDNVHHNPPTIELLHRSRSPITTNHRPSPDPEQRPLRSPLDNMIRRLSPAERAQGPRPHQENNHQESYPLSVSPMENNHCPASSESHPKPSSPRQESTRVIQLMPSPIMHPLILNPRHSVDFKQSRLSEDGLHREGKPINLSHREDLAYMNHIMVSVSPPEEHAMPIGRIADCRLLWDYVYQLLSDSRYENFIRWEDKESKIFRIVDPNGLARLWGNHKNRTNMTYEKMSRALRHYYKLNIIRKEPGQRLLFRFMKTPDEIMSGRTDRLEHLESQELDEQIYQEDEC
Chain of ELF4 (Q99607 whole entry): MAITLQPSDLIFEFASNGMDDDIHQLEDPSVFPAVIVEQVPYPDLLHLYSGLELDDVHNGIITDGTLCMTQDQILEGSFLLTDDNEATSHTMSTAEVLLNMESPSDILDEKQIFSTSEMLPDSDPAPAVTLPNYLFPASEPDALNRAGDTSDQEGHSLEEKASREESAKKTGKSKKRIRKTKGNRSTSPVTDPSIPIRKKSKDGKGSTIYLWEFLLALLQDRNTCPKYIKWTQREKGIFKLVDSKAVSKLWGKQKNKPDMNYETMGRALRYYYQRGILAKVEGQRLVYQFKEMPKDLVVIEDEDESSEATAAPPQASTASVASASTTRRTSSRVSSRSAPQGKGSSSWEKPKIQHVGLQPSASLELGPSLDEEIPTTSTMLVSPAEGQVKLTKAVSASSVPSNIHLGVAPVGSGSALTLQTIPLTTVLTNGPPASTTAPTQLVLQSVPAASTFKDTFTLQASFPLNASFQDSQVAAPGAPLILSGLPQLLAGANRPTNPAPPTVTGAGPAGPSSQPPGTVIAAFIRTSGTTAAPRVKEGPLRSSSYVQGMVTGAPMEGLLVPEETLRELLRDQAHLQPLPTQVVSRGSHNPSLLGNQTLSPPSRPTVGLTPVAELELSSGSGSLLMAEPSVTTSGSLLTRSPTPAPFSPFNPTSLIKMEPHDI
Chain of ETV1 (P50549 whole entry): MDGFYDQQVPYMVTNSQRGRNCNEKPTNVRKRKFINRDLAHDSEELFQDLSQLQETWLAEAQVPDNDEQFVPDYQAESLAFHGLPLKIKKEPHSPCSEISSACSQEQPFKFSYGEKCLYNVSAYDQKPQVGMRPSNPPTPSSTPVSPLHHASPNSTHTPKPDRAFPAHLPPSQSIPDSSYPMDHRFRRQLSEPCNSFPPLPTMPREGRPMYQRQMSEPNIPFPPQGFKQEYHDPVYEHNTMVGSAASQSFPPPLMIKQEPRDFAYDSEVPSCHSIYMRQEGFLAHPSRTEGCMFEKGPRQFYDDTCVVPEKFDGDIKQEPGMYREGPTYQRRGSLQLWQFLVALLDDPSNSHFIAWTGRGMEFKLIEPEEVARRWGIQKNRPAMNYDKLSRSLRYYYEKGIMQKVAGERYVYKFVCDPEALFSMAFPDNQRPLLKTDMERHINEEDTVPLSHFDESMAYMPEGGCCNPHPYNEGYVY
Chain of ETV5 (P41161 whole entry): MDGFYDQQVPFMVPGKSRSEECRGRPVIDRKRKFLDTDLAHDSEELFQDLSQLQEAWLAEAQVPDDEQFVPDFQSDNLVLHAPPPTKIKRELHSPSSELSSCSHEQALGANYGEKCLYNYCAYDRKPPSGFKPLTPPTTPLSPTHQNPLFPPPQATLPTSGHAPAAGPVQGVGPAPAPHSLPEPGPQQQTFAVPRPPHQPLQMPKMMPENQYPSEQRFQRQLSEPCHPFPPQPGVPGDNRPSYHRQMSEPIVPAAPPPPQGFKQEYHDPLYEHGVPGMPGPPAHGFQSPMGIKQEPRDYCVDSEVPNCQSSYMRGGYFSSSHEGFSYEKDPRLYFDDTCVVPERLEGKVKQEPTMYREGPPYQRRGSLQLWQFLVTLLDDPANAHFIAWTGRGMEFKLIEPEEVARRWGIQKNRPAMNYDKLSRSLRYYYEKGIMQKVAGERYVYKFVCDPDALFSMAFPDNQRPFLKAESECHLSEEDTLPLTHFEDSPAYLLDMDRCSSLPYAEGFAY
Chain of CRX (O43186 whole entry): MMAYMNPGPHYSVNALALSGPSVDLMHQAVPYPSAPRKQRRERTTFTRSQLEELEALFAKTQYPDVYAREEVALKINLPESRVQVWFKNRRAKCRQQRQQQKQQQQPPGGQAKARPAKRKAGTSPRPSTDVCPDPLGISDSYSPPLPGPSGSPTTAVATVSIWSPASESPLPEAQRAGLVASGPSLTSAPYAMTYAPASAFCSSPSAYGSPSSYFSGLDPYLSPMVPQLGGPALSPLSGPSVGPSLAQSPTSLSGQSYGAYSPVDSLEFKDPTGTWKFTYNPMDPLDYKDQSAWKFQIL

Take ATTTTT: the binding signal is 1.15 fold enrichment (6-mer frequency, TF over GST control) with FEV; 1.21 fold enrichment (6-mer frequency, TF over GST control) in the experiment with ETV5; 1.31 fold enrichment (6-mer frequency, TF over GST control) with HSF1; 1.1 fold enrichment (6-mer frequency, TF over GST control) with SPIC; 1.19 fold enrichment (6-mer frequency, TF over GST control) with ELF4; 1.31 fold enrichment (6-mer frequency, TF over GST control) in the experiment with ELK4. Moreover, the binding signal with ETV2 is 1.29 fold enrichment (6-mer frequency, TF over GST control); with ELF3 it was 1.2 fold enrichment (6-mer frequency, TF over GST control); with CRX it was 1.28 fold enrichment (6-mer frequency, TF over GST control); with ETV1, 1.28 fold enrichment (6-mer frequency, TF over GST control); in the experiment with ERF, 1.21 fold enrichment (6-mer frequency, TF over GST control); with ETV3L, 1.2 fold enrichment (6-mer frequency, TF over GST control). The binding signal with ETS2 is 1.1 fold enrichment (6-mer frequency, TF over GST control); in the experiment with SPDEF, 1.15 fold enrichment (6-mer frequency, TF over GST control); in the experiment with ETV7, 1.19 fold enrichment (6-mer frequency, TF over GST control); in the experiment with ELF5, 1.16 fold enrichment (6-mer frequency, TF over GST control); in the experiment with ETV3, 1.17 fold enrichment (6-mer frequency, TF over GST control); in the experiment with ETV6 it was 1.17 fold enrichment (6-mer frequency, TF over GST control).
